For 30 molecules, composite z-score and z-score results are on record in PubChem BioAssay.

Activity calls are given as the source filed them.

One assay can be described thus: probe aCHRDL2 binding to arrayed compounds – biochemical, biotinylated probe, 635/667 nm fluorescence, primary screen (AID 1100). Conditions: small-molecule microarray, higher = more signal.
With `CC(C)=CCCC(C)=CCON=C1C[C@@H](O)[C@@H](O)[C@@H]2[C@@H]3C(=O)N(Cc4ccc5c(c4)OCO5)C(=O)[C@@H]3CC[C@H]12`, the composite z-score is -0.257.
In turn, `CC(=O)OC[C@H]1O[C@H](CC=NOC(C)CN2CCCCc3nc(C)c(C)cc32)C=C[C@@H]1OC(C)=O` (stereo not given in full) returned a composite z-score of -0.199.
Still for that read-out and setting: under `CCOC(=O)[C@H](Cc1ccccc1)NC(=O)CCC1CC(OC(=O)NCCc2ccc(F)cc2)CC2(CCCC(COC(=O)NCc3cccc(C(F)(F)F)c3)O2)O1` (stereo not given in full) stands -0.311; under `O=C1C=C[C@@H](O)[C@@H]2[C@@H]3C(=O)N(Cc4ccc5c(c4)OCO5)C(=O)[C@@H]3CC[C@@H]12`, -0.528.
Take `O=C1CCCC=C1C(O)c1ccc([N+](=O)[O-])cc1` (stereo not given): the composite z-score is -0.429.
For the molecule `COC(=O)CC=C[C@@H](C)[C@@H](C=NOC(C)CN1CCCCc2nc(C)c(C)cc21)NS(=O)(=O)c1ccc(C)cc1` (stereo not given in full), the composite z-score came out at 0.0097.
Regarding `CC(CCC(=O)OC[C@H]1O[C@H](C#Cc2ccccc2)C=C[C@@H]1Oc1ccc(C)cc1)=NOC(C)CN1CCCc2nc(C)c(C)cc21` (stereo not given in full), the composite z-score was -0.35.
Still for that read-out and setting: to `CCN1C(=O)[C@H]2[C@H]3[C@H](O)[C@H](O)CC(=NO[C@H](C)c4cn([C@@H]5COC[C@H]5O)nn4)[C@@H]3CC[C@H]2C1=O` belongs -0.593.
Regarding `COc1ccc(-c2cnnc(CCCn3ccnc3-c3ccccc3)n2)cc1`, the composite z-score was -0.592.

Another assay is described as follows: change in splice reporter luminescence, either direction, cell-based, HEK293, spliceosome inhibition project, primary screen (AID 1101).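 Note: HEK293 cells carrying a splicing-competent luciferase reporter gene; test concentration not given here.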 The conditions noted are these: HEK293 splicing luciferase reporter, 24 h, higher = more signal, called active from +8 up or from −8 down. A general note: A reporter such as luciferase makes a cellular process visible.
For `O=C1C=C[C@@H](O)[C@@H]2[C@@H]3C(=O)N(C4CCCCC4)C(=O)[C@@H]3CC[C@@H]12`, the z-score was 2.14 (inactive).
For `C[C@@H]1CC[C@H]2C(=O)OC(Cc3ccccc3)CN2[C@H]1c1ccc(Br)cc1` (stereo not given in full), the z-score is 0.264 (inactive).
As to `O=C1[C@H]2[C@H]3[C@H](O)[C@H](O)CC(=NO[C@@H]4O[C@H](CO)[C@@H](O)[C@H](O)[C@H]4O)[C@H]3CC[C@H]2C(=O)N1c1ccc(F)cc1F`, the z-score was 0.324 (inactive).
As to `COc1ccc(COC(=O)NN=C2C[C@@H](O)[C@@H](O)[C@@H]3[C@@H]4C(=O)N([C@@H](C)c5ccccc5)C(=O)[C@@H]4CC[C@H]23)cc1`, the z-score is 0.445 (inactive).
On the same count and under the same terms, to `CC(=O)OC[C@H]1O[C@H](CC=NO[C@H](C)c2cn([C@@H]3COC[C@H]3O)nn2)C=C[C@@H]1OC(C)=O` belongs -1.06 (inactive).
For `COc1ccc(O[C@H]2C=C[C@@H](c3ccccc3)O[C@@H]2CO)cc1`, the z-score is -0.752 (inactive).
On the same count and under the same terms, to `CCOC(=O)[C@H](Cc1ccccc1)NC(=O)CCC1CC(OC(=O)NCCc2ccc(F)cc2)CC2(CCCC(COC(=O)NCCOc3ccccc3)O2)O1` (stereo not given in full) belongs -0.421 (inactive); to `O=C1C[C@@H](O)[C@@H](O)[C@@H]2[C@@H]3C(=O)N(C4CCCCC4)C(=O)[C@@H]3CC[C@@H]12`, 0.602 (inactive); to `CC(CCN1CCCCc2nc(C)c(C)cc21)=NO[C@@H](C)c1cc(-c2c(C)cc(C)cc2C)no1`, 0.673 (inactive).
Turning to `CCOC(=O)[C@H](CC(C)C)NC(=O)CCC1CC(OC(=O)NCc2ccc3c(c2)OCO3)CC2(CCCC(COC(=O)NCCOc3ccccc3)O2)O1` (stereo not given in full), the z-score was -0.149 (inactive).
Same read-out and setting: under `C=CC[C@@H]1C=C[C@H](ON=C(C)CCN2CCCc3nc(C)c(C)cc32)[C@@H](CO)O1` stands 0.0487 (inactive); under `O=C1CCCC=C1C(O)C1CCCCC1` (stereo not given), 0.301 (inactive).
The same measure, in the same setting: under `CO[C@H]1COC(=O)CC=C[C@H](C)[C@H](OC)COC(=O)[C@@H](C)NC(=O)CC=C[C@@H]1C` stands -0.59 (inactive); under `COC(=O)CC=C[C@@H](C)[C@@H](C=NOC[C@@H](C)[C@H](OCc1ccccc1)C(C)C)OC`, -0.201 (inactive).
As to `CC(C)CON=C1C[C@@H](O)[C@@H](O)[C@@H]2[C@@H]3C(=O)N(C(C)(C)C)C(=O)[C@@H]3CC[C@@H]12`, the z-score was -1.15 (inactive).
Consider `CC1(C)O[C@H]2OC([C@H](O)CON3C(=O)c4ccccc4C3=O)[C@H](O)[C@H]2O1` (stereo not given in full), for which the z-score is 0.105 (inactive).
Regarding `CCOC(=O)CCN1C(=O)[C@H]2[C@H]3[C@H](O)[C@H](O)CC(=NNC(=O)OCC)[C@H]3CC[C@H]2C1=O`, the z-score is -0.24 (inactive).
The same measure, in the same setting: under `CCN(CC)CC(O)CN1CCCCc2nc(C)c(C)cc21` (stereo not given) stands -1.7 (inactive); under `CC(C)=NO[C@@H](C)c1cn([C@H](CO)Cc2ccccc2)nn1`, -0.937 (inactive); under `O=C(NN=C1C[C@@H](O)[C@@H](O)[C@@H]2[C@@H]3C(=O)N(Cc4ccccc4)C(=O)[C@@H]3CC[C@H]12)OCc1ccccc1`, -0.865 (inactive).
As for `CCOC(=O)CCN1C(=O)[C@H]2[C@H]3[C@H](O)[C@H](O)CC(=NOCC=C(C)CCC=C(C)C)[C@H]3CC[C@H]2C1=O`, the z-score is 0.0511 (inactive).
